From the supplement of paper PMC11732987, “Enantioselective OTUD7B fragment discovery through chemoproteomics screening and high-throughput optimisation” (Communications Chemistry, 2025)

How the values were obtained:
Assay in all cases: log2 ratio of Biotin-Ahx-Ub-VS probe labelling (fragment/DMSO); higher = less target engagement (more negative = stronger competition), active = hit call of the paper (q ≤ 0.05, log2 ratio ≤ -1)
Conditions in all cases: compound concentration: 200 uM; treatment time: 3 h
USP34 = USP34 (UniProt Q70CQ2)
Sequence of USP34 (Q70CQ2 whole entry, the tested form may be a part): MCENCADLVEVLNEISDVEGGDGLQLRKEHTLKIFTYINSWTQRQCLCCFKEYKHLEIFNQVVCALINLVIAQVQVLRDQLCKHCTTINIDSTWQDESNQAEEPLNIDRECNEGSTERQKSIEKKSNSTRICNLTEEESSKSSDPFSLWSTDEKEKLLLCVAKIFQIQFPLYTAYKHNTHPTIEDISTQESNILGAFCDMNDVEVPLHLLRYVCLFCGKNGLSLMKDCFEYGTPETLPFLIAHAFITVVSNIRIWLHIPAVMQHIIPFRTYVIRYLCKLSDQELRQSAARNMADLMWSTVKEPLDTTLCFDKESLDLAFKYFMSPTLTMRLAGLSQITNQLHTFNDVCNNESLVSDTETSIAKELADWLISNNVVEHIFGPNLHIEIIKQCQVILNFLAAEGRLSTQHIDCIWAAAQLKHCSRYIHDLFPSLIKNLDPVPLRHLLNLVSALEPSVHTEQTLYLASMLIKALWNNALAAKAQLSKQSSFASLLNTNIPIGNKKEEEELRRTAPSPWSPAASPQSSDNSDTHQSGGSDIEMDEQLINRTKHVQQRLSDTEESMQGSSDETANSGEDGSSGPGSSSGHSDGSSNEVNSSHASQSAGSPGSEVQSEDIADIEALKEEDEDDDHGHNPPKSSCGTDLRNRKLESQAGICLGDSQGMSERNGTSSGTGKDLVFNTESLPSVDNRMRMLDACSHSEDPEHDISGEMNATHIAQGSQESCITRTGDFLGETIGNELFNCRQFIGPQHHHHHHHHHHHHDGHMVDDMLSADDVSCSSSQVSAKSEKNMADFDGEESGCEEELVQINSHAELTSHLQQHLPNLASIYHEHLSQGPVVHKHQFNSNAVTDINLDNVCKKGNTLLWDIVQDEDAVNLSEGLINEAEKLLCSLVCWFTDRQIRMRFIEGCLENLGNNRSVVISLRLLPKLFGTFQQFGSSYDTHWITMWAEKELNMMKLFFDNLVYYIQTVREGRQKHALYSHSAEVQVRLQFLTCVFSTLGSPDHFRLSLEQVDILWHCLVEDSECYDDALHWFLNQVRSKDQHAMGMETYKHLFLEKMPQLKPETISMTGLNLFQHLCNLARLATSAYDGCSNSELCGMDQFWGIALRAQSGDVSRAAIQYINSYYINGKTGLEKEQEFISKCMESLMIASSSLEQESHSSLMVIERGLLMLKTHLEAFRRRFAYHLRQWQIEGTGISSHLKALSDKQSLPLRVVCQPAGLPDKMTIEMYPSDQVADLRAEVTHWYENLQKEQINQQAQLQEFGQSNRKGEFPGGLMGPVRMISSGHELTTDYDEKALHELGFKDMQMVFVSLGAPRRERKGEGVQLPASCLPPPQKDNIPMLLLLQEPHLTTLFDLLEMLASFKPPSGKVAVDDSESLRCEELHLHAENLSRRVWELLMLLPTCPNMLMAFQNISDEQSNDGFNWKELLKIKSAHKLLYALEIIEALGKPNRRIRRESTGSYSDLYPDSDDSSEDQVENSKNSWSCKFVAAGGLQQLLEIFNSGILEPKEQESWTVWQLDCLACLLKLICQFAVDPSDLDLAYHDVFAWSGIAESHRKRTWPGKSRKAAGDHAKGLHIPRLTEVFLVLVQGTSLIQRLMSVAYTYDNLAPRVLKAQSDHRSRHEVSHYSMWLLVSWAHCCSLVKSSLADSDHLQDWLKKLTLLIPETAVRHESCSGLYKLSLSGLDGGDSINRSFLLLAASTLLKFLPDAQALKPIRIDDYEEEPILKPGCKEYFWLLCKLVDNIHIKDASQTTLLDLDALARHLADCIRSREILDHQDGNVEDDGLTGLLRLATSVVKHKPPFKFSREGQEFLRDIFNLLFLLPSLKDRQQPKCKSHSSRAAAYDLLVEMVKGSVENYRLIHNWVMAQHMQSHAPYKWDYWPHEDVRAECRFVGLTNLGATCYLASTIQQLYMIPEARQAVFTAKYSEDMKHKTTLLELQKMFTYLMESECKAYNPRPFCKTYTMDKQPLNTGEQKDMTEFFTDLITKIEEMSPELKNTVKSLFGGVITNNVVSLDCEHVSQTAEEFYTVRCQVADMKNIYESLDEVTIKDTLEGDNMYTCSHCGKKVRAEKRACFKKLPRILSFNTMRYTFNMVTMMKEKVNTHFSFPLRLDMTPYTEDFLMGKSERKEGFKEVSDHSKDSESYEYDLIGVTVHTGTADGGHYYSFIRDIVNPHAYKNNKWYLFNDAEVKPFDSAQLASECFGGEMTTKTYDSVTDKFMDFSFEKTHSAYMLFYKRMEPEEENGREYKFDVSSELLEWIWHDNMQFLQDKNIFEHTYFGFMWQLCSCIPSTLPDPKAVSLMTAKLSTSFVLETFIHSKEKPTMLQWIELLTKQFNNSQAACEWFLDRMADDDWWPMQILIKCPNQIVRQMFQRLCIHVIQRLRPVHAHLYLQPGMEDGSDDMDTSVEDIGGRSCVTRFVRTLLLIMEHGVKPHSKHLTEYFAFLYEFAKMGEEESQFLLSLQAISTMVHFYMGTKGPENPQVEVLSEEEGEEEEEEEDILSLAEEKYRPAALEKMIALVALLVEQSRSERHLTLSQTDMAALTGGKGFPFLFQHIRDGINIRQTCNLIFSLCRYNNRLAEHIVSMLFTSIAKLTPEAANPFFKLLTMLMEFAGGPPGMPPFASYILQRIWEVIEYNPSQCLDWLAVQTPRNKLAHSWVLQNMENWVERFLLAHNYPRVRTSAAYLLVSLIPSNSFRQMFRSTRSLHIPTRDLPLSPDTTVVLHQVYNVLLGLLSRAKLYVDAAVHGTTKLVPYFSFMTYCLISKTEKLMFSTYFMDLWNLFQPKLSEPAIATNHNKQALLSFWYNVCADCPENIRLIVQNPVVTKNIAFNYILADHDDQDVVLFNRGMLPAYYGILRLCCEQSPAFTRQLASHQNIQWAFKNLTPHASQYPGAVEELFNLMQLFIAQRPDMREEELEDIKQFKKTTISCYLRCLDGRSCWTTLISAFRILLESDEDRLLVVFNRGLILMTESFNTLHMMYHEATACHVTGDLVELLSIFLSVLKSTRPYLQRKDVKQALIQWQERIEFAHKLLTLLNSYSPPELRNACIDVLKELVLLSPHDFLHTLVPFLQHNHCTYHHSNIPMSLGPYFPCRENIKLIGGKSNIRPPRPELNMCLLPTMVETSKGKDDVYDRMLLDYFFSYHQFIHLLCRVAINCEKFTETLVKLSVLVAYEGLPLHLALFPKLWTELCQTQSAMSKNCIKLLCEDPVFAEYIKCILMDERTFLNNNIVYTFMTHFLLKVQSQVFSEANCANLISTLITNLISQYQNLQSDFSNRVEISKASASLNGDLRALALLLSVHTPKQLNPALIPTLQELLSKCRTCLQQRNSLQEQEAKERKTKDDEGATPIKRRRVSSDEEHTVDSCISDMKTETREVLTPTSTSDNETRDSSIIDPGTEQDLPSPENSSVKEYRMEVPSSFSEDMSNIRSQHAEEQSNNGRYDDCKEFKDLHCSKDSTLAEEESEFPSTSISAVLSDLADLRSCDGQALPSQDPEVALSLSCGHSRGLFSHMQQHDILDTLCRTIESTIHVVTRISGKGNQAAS
In short: (§1)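 HEK293T lysate (495 µg per sample, in Tris/CHAPS/IGEPAL buffer with protease inhibitors) was treated in triplicate with fragment at 200 µM or with DMSO for 3 h. It was then treated with Biotin-Ahx-Ub-VS (0.5 µM final) for 1 h. Labelled DUBs were NeutrAvidin-enriched, digested with LysC and trypsin, and run by diaPASEF LC-MS/MS. Spectronaut label-free quantities were global-median-normalised. Values are average log2 ratios fragment/DMSO by unpaired t-test, using proteins with ≥2 unique peptides.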

USP36 = molecular target: T1, USP36 (UniProt Q9P275)
T1 sequence (whole entry): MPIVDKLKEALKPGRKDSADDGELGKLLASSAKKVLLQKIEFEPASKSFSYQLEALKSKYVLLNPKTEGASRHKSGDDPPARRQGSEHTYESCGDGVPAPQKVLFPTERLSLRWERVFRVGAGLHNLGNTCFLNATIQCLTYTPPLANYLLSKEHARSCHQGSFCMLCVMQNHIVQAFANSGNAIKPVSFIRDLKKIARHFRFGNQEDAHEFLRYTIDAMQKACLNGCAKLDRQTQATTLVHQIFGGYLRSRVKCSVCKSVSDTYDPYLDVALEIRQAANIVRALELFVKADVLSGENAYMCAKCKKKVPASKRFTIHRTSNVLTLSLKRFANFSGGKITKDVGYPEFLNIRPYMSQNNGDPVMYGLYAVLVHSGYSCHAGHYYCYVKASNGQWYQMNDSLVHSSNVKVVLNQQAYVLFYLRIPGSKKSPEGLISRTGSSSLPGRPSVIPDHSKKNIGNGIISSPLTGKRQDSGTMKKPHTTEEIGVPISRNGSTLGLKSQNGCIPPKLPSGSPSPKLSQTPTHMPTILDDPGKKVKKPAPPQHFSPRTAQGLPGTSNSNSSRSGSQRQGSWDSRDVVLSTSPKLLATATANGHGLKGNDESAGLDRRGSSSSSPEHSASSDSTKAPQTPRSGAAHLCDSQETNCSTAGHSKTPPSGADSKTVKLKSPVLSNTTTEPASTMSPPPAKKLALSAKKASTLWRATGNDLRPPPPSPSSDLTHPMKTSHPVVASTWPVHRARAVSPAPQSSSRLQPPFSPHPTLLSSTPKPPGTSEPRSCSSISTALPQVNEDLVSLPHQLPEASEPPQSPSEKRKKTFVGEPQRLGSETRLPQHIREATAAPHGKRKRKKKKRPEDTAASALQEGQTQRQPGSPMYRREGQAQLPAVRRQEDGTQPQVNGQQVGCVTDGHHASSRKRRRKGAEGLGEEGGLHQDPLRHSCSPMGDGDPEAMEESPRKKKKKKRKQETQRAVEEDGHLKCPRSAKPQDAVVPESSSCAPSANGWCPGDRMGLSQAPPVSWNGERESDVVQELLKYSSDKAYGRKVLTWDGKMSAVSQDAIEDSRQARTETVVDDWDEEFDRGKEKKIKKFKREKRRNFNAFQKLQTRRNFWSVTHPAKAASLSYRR
In short: as §1

USP38 = molecular target: T2, USP38 (UniProt Q8NB14)
T2 sequence (whole entry): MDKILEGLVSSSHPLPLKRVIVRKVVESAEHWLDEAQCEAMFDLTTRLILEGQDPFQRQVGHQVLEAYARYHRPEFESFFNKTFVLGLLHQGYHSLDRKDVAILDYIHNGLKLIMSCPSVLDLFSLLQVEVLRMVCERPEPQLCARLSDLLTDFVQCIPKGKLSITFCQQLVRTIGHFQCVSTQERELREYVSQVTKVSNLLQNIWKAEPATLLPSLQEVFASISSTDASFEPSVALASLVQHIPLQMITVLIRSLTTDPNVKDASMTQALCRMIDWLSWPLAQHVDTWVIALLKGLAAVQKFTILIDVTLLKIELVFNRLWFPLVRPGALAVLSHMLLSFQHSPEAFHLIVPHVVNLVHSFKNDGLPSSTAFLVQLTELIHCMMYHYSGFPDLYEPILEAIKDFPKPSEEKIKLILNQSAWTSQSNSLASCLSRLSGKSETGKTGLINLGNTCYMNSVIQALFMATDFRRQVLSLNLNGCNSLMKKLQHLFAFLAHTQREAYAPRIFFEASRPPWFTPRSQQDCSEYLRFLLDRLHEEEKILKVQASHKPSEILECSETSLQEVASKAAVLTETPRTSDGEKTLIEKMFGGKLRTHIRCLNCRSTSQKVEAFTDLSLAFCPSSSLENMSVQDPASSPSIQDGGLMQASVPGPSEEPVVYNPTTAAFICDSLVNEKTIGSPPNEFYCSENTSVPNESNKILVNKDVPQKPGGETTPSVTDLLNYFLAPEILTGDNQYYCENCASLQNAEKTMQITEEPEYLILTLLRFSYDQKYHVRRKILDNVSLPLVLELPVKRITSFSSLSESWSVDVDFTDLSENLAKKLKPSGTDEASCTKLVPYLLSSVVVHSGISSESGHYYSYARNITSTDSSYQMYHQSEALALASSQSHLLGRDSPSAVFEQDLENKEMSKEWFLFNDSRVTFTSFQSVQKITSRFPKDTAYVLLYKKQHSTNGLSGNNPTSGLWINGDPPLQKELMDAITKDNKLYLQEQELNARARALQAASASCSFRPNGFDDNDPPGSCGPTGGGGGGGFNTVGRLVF
In short: as §1

USP39 = molecular target: T3, USP39 (UniProt Q53GS9)
T3 sequence (whole entry): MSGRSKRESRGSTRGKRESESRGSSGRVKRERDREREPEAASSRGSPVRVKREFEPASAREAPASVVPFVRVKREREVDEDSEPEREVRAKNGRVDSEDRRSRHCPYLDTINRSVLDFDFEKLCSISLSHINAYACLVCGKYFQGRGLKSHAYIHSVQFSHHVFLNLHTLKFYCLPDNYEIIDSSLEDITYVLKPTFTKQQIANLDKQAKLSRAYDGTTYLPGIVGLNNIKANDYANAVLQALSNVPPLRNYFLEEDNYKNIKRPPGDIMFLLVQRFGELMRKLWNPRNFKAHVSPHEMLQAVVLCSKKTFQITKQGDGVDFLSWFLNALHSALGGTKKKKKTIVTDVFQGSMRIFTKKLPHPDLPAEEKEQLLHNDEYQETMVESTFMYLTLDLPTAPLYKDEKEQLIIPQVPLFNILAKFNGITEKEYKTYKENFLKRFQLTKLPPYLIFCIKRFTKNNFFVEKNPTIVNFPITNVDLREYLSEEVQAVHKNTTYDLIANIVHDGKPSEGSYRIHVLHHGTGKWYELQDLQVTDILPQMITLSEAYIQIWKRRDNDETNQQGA
In short: as §1

USP4 = molecular target: T4, USP4 (UniProt Q13107)
T4 sequence (whole entry): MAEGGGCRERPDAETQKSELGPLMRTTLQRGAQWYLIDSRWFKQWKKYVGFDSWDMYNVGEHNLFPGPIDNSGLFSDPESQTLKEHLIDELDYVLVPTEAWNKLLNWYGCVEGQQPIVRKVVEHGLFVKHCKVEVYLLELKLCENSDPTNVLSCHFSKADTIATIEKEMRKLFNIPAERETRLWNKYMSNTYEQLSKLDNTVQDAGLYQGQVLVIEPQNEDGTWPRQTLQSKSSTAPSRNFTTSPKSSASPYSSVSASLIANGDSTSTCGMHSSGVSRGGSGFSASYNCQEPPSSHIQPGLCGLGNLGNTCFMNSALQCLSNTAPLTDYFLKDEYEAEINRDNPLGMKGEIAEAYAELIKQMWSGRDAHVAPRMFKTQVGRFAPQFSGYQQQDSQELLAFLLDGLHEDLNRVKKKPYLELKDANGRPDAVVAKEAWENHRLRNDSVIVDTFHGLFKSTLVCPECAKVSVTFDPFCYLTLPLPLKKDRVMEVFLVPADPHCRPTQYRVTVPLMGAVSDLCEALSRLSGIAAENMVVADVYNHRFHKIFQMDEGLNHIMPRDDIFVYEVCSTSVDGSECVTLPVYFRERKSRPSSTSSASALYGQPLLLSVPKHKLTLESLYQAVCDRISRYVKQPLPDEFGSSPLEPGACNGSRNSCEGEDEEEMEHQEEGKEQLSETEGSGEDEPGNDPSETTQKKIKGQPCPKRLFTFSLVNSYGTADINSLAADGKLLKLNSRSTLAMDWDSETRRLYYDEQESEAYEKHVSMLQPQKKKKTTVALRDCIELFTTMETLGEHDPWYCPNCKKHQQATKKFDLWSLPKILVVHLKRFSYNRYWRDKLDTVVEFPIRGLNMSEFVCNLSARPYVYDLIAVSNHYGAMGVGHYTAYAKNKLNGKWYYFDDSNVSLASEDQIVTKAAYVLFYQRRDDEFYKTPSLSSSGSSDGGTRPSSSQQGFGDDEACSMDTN
In short: as §1

Measured: log2 ratio of Biotin-Ahx-Ub-VS probe labelling

CCc1c[nH]c(CNC(=O)CCl)n1.Cl
inactive: USP34 -0.213 | USP36 -0.245 | USP38 -0.15 | USP39 0.178 | USP4 -0.159
